Source: PubChem (several laboratories)
sEH inhibitor: blocks human soluble epoxide hydrolase activity. recombinant human sEH enzymatic activity assay. inhibition, % at 2 µM. hit rate 0.34% among 91,000. AID 707; in the data active = inhibition above about 80%
PLK1 PBD inh: inhibitors of human Plk1 polo box domain binding; P53350; Plk1 PBD phosphopeptide binding, fluorescence polarization; inhibition, %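 (tested at about 20 µM)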; hit rate 0.13% among 97,000; in the data active = inhibition above about 34%, passing the limit was not always enough
sEH activator: increases human soluble epoxide hydrolase activity; P34913; purified human sEH enzymatic activity, activator screen; activation, % at 2 µM; AID 717; hit rate 0.04% among 91,000; in the data active = activation above about 37%
Pyk2 oligo antag: blocks oligomerization of human Pyk2 in cells; Q14289; Q293 cells, Pyk2 FERM NanoBiT luminescence; active compounds read low; z-score (the deposit names both 25 µM and 10 µM); hit rate 0.83% among 99,000;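 active = Z-score of -3 or lower, scaled per plate to the spread of control and sample wells; inactive = z-score above -3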;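 also: negative z-score means lost luminescence so less FERM oligomerization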
Target sequence (Q14289 whole entry, looked up): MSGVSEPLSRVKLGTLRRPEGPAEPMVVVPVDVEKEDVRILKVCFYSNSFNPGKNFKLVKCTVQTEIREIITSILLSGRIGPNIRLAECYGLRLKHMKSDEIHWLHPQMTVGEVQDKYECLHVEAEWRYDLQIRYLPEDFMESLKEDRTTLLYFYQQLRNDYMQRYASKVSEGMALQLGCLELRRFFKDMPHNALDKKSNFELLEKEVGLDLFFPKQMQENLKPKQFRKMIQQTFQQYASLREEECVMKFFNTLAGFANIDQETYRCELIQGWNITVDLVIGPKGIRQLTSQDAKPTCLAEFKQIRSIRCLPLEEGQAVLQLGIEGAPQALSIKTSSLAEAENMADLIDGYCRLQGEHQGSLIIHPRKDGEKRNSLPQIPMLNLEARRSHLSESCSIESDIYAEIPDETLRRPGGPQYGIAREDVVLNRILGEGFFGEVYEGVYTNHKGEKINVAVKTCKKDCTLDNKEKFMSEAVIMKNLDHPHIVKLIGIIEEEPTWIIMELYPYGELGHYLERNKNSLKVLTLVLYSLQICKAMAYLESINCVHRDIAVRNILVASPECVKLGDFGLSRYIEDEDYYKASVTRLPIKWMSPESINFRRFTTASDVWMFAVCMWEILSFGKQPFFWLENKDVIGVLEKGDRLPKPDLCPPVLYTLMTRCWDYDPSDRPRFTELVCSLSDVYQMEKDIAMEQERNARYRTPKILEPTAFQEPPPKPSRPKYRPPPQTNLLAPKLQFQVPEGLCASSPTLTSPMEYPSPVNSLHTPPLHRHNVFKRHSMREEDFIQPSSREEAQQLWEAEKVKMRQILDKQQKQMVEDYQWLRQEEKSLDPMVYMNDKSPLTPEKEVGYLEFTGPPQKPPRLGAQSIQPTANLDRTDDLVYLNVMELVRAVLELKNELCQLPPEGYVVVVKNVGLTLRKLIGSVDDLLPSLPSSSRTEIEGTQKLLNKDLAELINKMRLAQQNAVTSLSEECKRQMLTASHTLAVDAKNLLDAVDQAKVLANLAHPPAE
PLK1 kinase inh: inhibitors of human PLK1 kinase; recombinant PLK1 kinase, TR-FRET peptide phosphorylation; P53350; inhibition, % at 10 µM; hit rate 0.53% among 97,000;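 active = inhibition of 50% or more in the single-concentration screen; inactive = inhibition below 50%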
Of the large screens only hits and unclear results are named; the others gave an inactive call. In the library only some 1.6% were active in any assay of this set; here they are far more common.

Cc1cc(C)cc(CSCC(=O)N/N=C/c2ccc(OCC(=O)NCc3ccco3)cc2)c1	Pyk2 oligo antag -3.15
Nc1ccc(-c2n[nH]c(=O)c3ccccc23)cc1N	none
CCSc1nnc2c(n1)OC(c1ccc(C(=O)O)cc1)N(C(C)=O)c1ccccc1-2 (stereo unspecified)	PLK1 kinase inh 64.9 (no result: sEH inhibitor, sEH activator, Pyk2 oligo antag)
COC(=O)c1ccc(OC(=O)c2ccc(OC)c(OC)c2)c(OC)c1	sEH activator 37.5
COc1ccccc1C(=O)Nc1cc(-c2nn3c(C)nnc3s2)ccc1C	none (no result: Pyk2 oligo antag)
NC(=O)c1nsc(C(=O)N(CC(=O)NCc2ccc3c(c2)OCO3)C2CCCC2)c1N	none
Cc1ccccc1-c1cc(C(=O)Nc2sc(C(=O)OC(C)C)c(C)c2C#N)c2ccccc2n1	Pyk2 oligo antag -3.9
CCOc1ccc(NC(=O)N2CCC(c3ccc(C)cc3)C2)cc1 (stereo unspecified)	sEH inhibitor 82.1
O=C(OCc1ccccc1Cl)c1ccc(-n2cnnc2)cc1	none
O=C(N/N=C/c1ccc2cccc(OCc3ccccc3)c2n1)c1ccc(Cl)cc1	Pyk2 oligo antag -3.07
COC(=O)CNC(c1ccccc1)c1cc(Br)ccc1NS(=O)(=O)c1ccc(C)cc1 (stereo unspecified)	none (no result: sEH inhibitor, PLK1 PBD inh, sEH activator, PLK1 kinase inh)
CCCCNC1C(CC)C(CCC)C(C#N)(C#N)C1(C#N)C#N (stereo unspecified)	sEH activator 44.5
COc1ccc(N2CCN(C(=O)c3ccc(CS(=O)(=O)c4ccc(OC)cc4)o3)CC2)cc1	none (no result: Pyk2 oligo antag)
COc1ccc(OC)c(-n2c(SC)nnc2-c2c[nH]c3ccccc23)c1	PLK1 kinase inh 67.5 (no result: sEH inhibitor, sEH activator, Pyk2 oligo antag)
COc1ccc(Br)cc1C(=O)Nc1ccccc1-c1ccccc1	Pyk2 oligo antag -3.57
Cc1ccc(S(=O)(=O)Oc2ccc3c(c2)O/C(=C\c2cccnc2)C3=O)cc1	Pyk2 oligo antag -3.01
Fc1cccc(-c2cc3nc4c(c(N5CCOCC5)n3n2)CCCC4)c1	Pyk2 oligo antag -3.2 (no result: sEH inhibitor, PLK1 PBD inh, sEH activator, PLK1 kinase inh)
COc1ccc(NC(=O)c2ccccc2NC(=O)CSc2ccc(Cl)cc2)cc1	none
COC(=O)C1=C(C)N(C)C(C)=C(C(=O)OC)C1c1ccncc1	none
COc1ccc(OC)c(-n2c(SCC(N)=O)nnc2-c2c[nH]c3ccccc23)c1	PLK1 kinase inh 69.6 (no result: sEH inhibitor, sEH activator, Pyk2 oligo antag)
CCOc1ccc(N(CC(=O)NCc2ccc(F)cc2)S(=O)(=O)c2c(C)noc2C)cc1	PLK1 kinase inh 67.1 (no result: sEH inhibitor, sEH activator, Pyk2 oligo antag)
O=C(Cn1c(S(=O)(=O)Cc2ccccc2)nc2ccccc21)N1CCCCC1	none (no result: Pyk2 oligo antag)
O=C(O)CCC(=O)Nc1ccccc1C(=O)NC1CCCCC1	none
O=C(CSCc1cccc(Cl)c1)N/N=C/c1ccc(OCC(=O)N2CCCCC2)cc1	Pyk2 oligo antag -3.41
Cc1[nH]c2ccccc2c1C1C(c2ccccc2)=NN=C(C(C)C)N1O (stereo unspecified)	Pyk2 oligo antag -3.56
O=C1/C(=C/c2cccnc2)Oc2cc(OS(=O)(=O)c3ccc(F)cc3)ccc21	none
C=CCn1c(=O)c2c(C)c(C)sc2n2c(Nc3ccccc3)nnc12	Pyk2 oligo antag -3.03
CC1(c2ccc(Cl)cc2Cl)OCC(Cn2ccnc2)O1 (stereo unspecified)	none
O=C(Cn1nnc2ccccc21)OCC(=O)c1ccc(Cl)c(Cl)c1	Pyk2 oligo antag -3.97
Cc1cccc2cc(C#N)c(SCC(=O)N3CC(=O)Nc4ccccc43)nc12	Pyk2 oligo antag -3.08
C/C(=N\NC(=O)c1cccc(S(=O)(=O)Nc2ccccc2Cl)c1)c1ccc(-n2ccnc2)cc1	sEH inhibitor 86.9
Cc1cc(NC(=O)c2cnn3cccnc23)nn1CC(=O)Nc1cccnc1	none
COc1ccnc(Oc2ccc(C)cc2C)c1C#N	none
Cc1cccc2[nH]c3c(N4CCC5(CC4)OCCO5)ncnc3c12	none
CC(C)C(=O)N1C2CCC1CC(O)(c1ccc(F)cc1)C2 (stereo unspecified)	none
O=C(NCc1ccco1)C(c1ccccc1)N(Cc1ccccc1)C(=O)Cn1nnc2ccccc21 (stereo unspecified)	Pyk2 oligo antag -4.13
CCOc1ccc(N(CC(=O)NC2CCCC2)S(=O)(=O)c2c(C)[nH]c(=O)[nH]c2=O)cc1	none (no result: Pyk2 oligo antag)
COc1ccc(OC)c(-n2c(SCC(=O)Nc3cc(C)on3)nnc2-c2c[nH]c3ccccc23)c1	PLK1 kinase inh 68.4 (no result: sEH inhibitor, sEH activator, Pyk2 oligo antag)
Cc1c(Cl)c([N+](=O)[O-])nn1CC(=O)NC(C)C1CC2CCC1C2 (stereo unspecified)	none
O=C(CCSc1ccc(Cl)cc1)NC1CCCCC1	none (no result: Pyk2 oligo antag)
COC(=O)[C@@H](NC(=O)NCc1ccccc1Cl)C(C)C	sEH inhibitor 89.1
COC(=O)c1sc(NC(=O)c2cc(-c3ccccc3)nc3ccccc23)c(C#N)c1C	none
Cc1ccccc1N1C(N)=NC(N)=NC1(C)C	none (no result: Pyk2 oligo antag)
Cc1cc(N2C3CCC2CC(O)(c2ccc(F)cc2)C3)nc(-c2ccccc2)n1 (stereo unspecified)	Pyk2 oligo antag -3.07
COc1ccc(C(=O)Nc2ccc(S(=O)(=O)N3CCc4ccccc43)cc2)cc1	Pyk2 oligo antag -3.15
Cc1ccc(C(=O)C2CCN(CC(=O)Nc3nc(C)cs3)CC2)cc1	none
O=C1c2ccccc2C(=O)N1Cc1cc(-c2ccc(Cl)cc2)no1	none (no result: sEH inhibitor, sEH activator)
Cc1c(NC(=O)C(C)N2C(=O)c3ccccc3C2=O)c(=O)n(-c2ccccc2)n1C (stereo unspecified)	none
COC(=O)C1=C(C)N(C)C(C)=C(C(=O)OC)C1c1ccc(F)c(Br)c1	Pyk2 oligo antag -3.2
Cc1nc2ccc(Br)cn2c(=O)c1Cl	none (no result: sEH inhibitor, sEH activator)
COc1ccccc1Oc1nc(-c2ccccc2)cc(C)c1S(C)(=O)=O	Pyk2 oligo antag -3.53
CCn1c(=S)sc2c(=O)[nH]c(C)nc21	PLK1 kinase inh 58.2
COc1ccccc1-n1c(SCC(N)=O)nnc1-c1ccccc1	none
CCOc1ccc(-n2cc(C(=O)NC(C)C)c3cc(OC)c(OC)cc3c2=O)cc1	PLK1 kinase inh 54.4
O=C(CCSc1ccc(Cl)cc1)NC12CC3CC(CC(C3)C1)C2	sEH inhibitor 80.7
CC(=O)c1ccccc1Oc1nc(CN2CCOCC2)nc2scc(-c3cccs3)c12	none (no result: sEH inhibitor, PLK1 PBD inh, sEH activator, PLK1 kinase inh)
CC(C)(C)OC(=O)CN1C(=O)C(Sc2n[nH]c(-c3ccccc3)n2)CCc2ccccc21 (stereo unspecified)	none
COc1cccc(-n2c(SCC(N)=O)nnc2-c2c[nH]c3ccccc23)c1	PLK1 kinase inh 67.8 (no result: sEH inhibitor, sEH activator, Pyk2 oligo antag)
COc1cc(C(=O)Nc2nc(-c3cccs3)cs2)cc(OC)c1OC	Pyk2 oligo antag -4.31
COc1ccc(-c2cc(C(=O)NCCN3CCOCC3)c3ccccc3n2)cc1	none
CCOC(=O)c1c(NC(C)=O)sc2c1CCC(C=O)=C2Sc1ccccc1	Pyk2 oligo antag -3.51
COC(=O)c1ccc(/C=C/C(=O)c2ccc(OC)c(OC)c2)cc1	none
CCCCCSc1nnc2c(n1)OC(c1cccn1C)N(C(C)=O)c1ccccc1-2 (stereo unspecified)	none
CCc1nc(NCc2ccccn2)c2oc3ccccc3c2n1	Pyk2 oligo antag -3.02 (no result: sEH inhibitor, PLK1 PBD inh, sEH activator, PLK1 kinase inh)
O=C(NCCCn1ccnc1)C1c2ccccc2Oc2ccccc21	none
CCCCN(CCCC)S(=O)(=O)c1ccc(NC(=O)c2cccs2)cc1	Pyk2 oligo antag -3.16
NCCCC(=O)N1c2ccccc2Sc2ccccc21	PLK1 kinase inh 65.6 (no result: sEH inhibitor, sEH activator, Pyk2 oligo antag)
O=C(CSc1ncn(-c2ccccc2)n1)Nc1nccs1	none
